Active and inactive are the calls of the source. Unless noted, the rule behind the calls is not given here.
Tests used:
[1] = resazurin metabolic signal in HepG2 cells – cell-based, resazurin fluorescence, 24 h, PK04 Diversity Set, profiling panel (AID 1172); conditions: HepG2 viability, higher = more signal
[2] = budding yeast growth changes without added modifier – OD600, strain BY4716, 24 h, basal condition, primary screen (AID 1173); conditions: S. cerevisiae BY4716 growth, OD600, 24 h; higher = more signal, called active from +8 up or from −8 down
[3] = viability profiling in MM1S myeloma cells – cell-based, resazurin fluorescence, basal, 24 h, PK04 Diversity Set, profiling panel (AID 1174); conditions: higher = more signal, called active from +8 up or from −8 down;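 note: MM1S multiple myeloma cell line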
[4] = biological target: Dihydroorotate dehydrogenase (quinone), mitochondrial (Plasmodium falciparum (isolate 3D7)) (UniProt Q08210); experiment: inhibition of P. falciparum DHODH – biochemical, C-terminal His tag, absorbance 600 nm, primary screen (AID 1175); conditions: PfDHODH enzyme, DCIP absorbance 600 nm; higher = more signal, called active from +8 up or from −8 down;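 note: recombinant parasite enzyme with a five histidine tag at its C terminus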
Chain of Dihydroorotate dehydrogenase (quinone), mitochondrial (Plasmodium falciparum (isolate 3D7)) (Q08210 whole entry, looked up): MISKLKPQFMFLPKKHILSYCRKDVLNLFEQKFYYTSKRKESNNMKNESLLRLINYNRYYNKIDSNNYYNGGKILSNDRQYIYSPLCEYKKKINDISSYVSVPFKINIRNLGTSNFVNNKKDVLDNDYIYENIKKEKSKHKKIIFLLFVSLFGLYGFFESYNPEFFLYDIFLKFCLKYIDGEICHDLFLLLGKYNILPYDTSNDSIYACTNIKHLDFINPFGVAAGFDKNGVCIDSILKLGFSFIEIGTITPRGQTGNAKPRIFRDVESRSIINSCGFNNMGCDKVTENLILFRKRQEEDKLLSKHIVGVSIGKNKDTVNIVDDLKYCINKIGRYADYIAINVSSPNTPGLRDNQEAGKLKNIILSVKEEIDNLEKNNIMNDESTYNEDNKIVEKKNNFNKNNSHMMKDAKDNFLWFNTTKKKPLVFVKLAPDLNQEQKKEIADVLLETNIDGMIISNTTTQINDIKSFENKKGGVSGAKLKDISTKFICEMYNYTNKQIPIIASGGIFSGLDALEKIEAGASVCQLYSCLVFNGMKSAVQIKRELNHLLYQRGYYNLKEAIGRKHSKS

[5] = inhibition of PAO1 biofilm formation – strain PAO1, LB-PBS medium, absorbance 600 nm, primary screen (AID 1176); conditions: P. aeruginosa PAO1 growth/biofilm, A600, 12 h; higher = more signal
[6] = growth modulation of vineyard yeast isolate – strain RM11-1a, OD600, basal, 24 h, primary screen (AID 1177);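 note: cultures grown under basal conditions with no added stressor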; conditions: S. cerevisiae RM11-1a growth, OD600, 24 h; higher = more signal, called active from +8 up or from −8 down
[7] = growth of efflux-deficient E. coli DRC39 – strain DRC39, OD650, 24 h, E. coli filamentation inducers, primary screen (AID 1178);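 note: growth measured as culture turbidity by optical density at 650 nm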; conditions: E. coli DRC39 acrAB, higher = more signal, called active from +8 up or from −8 down
[8] = growth of efflux-deficient E. coli DRC39 – strain DRC39, OD650, 48 h, E. coli filamentation inducers, primary screen (AID 1179);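 note: screen aims at cell division blockers that make cells filament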; conditions: E. coli DRC39 delta-acrAB growth, higher = more signal, called active from +8 up or from −8 down
[9] = viability profiling in RPMI8226 myeloma cells – cell-based, resazurin fluorescence, basal, 24 h, PK04 Diversity Set, profiling panel (AID 1180); conditions: higher = more signal;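 note: RPMI8826 multiple myeloma cell line at 5000 cells per well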
[10] = biological target: E3 ubiquitin-protein ligase XIAP (Homo sapiens) (UniProt P98170); experiment: small molecules binding XIAP protein – biophysical, small-molecule microarray, fluorescence 635 nm, primary screen (AID 1181); conditions: higher = more signal;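 note: score merges 667 nm emission and signal to noise over triplicate slides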
Chain of E3 ubiquitin-protein ligase XIAP (Homo sapiens) (P98170 whole entry, looked up, the tested form may be a part): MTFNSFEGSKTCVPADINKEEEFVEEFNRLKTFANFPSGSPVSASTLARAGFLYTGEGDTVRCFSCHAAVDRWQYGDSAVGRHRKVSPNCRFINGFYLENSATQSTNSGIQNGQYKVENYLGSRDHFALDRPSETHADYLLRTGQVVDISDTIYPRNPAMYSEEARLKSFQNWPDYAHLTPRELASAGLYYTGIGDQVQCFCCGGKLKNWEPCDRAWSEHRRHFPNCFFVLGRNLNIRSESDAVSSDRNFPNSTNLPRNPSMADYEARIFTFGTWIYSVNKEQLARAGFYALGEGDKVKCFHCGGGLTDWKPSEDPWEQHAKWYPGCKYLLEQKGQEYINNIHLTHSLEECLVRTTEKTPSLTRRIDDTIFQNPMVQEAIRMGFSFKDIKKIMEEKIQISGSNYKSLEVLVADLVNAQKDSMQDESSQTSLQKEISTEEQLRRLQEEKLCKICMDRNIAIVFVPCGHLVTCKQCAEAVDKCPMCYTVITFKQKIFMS

[11] = test system: XIP peptide (Xip251-270) binding; experiment: XIP fragment 251-270 binding compounds – biochemical, small-molecule microarray, fluorescence 635/667 nm, 0.1 µg/mL protein, primary screen (AID 1182); conditions: fluorescent protein binding, 635 nm, higher = more signal, called active from +8 up or from −8 down
[12] = test system: XIP peptide (Xip251-270); experiment: compounds binding XIP fragment 251-270 – biochemical, small-molecule microarray, fluorescence 635/667 nm, 0.5 µg/mL protein, primary screen (AID 1183); conditions: fluorescence 635 nm, higher = more signal
[13] = blood-stage malaria parasite viability loss – strain 3D7, DAPI fluorescence, 100 nL, primary screen (AID 1184);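 note: parasites grown inside human red blood cells in medium with human serum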; conditions: P. falciparum 3D7 growth, 3 d, higher = more signal
[14] = biological target: Homeobox protein Hox-A13 (Mus musculus) (UniProt Q62424); experiment: disruptors of Hoxa13 oligonucleotide interaction – biochemical, fluorescence polarization, labeled oligonucleotide, primary screen (AID 1185); conditions: Hoxa13:DNA binding, 15 min, higher = more signal, called active from +8 up or from −8 down
Chain of Homeobox protein Hox-A13 (Mus musculus) (Q62424 whole entry, looked up): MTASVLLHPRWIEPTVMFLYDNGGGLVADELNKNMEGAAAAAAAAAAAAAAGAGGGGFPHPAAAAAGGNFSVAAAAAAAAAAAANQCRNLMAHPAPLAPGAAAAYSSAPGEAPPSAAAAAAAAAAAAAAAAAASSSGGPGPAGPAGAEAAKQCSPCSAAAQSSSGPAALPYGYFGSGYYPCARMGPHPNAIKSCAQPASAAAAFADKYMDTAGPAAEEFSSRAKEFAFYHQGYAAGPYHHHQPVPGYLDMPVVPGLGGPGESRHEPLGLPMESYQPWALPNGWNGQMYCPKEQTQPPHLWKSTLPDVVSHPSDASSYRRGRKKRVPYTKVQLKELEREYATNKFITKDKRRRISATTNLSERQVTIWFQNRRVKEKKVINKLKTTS

[15] = blockers of DNA damage checkpoint Chk1 activation – imaging, HeLa, hydroxyurea, phospho-Chk1 antibody, percent positive cells, primary screen (AID 1186); conditions: hydroxyurea-induced phospho-Chk1 immunofluorescence imaging, higher = more signal
[16] = blockers of DNA damage checkpoint Chk1 activation – imaging, HeLa, hydroxyurea, phospho-Chk1 nuclear intensity, primary screen (AID 1187); conditions: hydroxyurea-induced phospho-Chk1 immunofluorescence imaging, higher = more signal

Row | Structure (SMILES) | z-score [1] | z-score [2] | z-score [3] | composite z-score [4] | z-score [5] | z-score [6] | z-score [7] | z-score [8] | z-score [9] | composite z-score [10] | composite z-score [11] | composite z-score [12] | z-score [13] | z-score [14] | z-score [15] | z-score [16]
1 | CC1C=C(CCCO)C=C(C(=O)OCCS(C)(=O)=O)C(C(=O)OCCS(C)(=O)=O)=CN1Cc1cccc(OC(F)(F)F)c1 (stereo not given) | -0.096 | -3.46 (inactive) | -0.0212 (inactive) | -2.15 (inactive) | 0.944 (inactive) | 0.309 (inactive) | 0.736 (inactive) | 0.503 (inactive) | 0.0364 | -0.0659 | 0.392 (inactive) | -0.0318 | -2.67 | -7.2 (inactive) | -0.0917 (inactive) | 0.397 (inactive)
2 | C=C(C(=O)CC[C@H](OC(=O)c1cccnc1)c1ccc(OCCO)cc1)C(C)C | -0.688 | -0.303 (inactive) | -2.35 (inactive) | 0.349 (inactive) | 0.273 (inactive) | 0.899 (inactive) | -0.97 (inactive) | -0.899 (inactive) | -2.53 | 0.158 | 0.538 (inactive) | 0.551 | -2.02 | -4.81 (inactive) | 0.387 (inactive) | 0.05 (inactive)
3 | COCCCNC(=O)[C@@H]1c2ccccc2C(=O)N(c2ccc(C)cn2)[C@H]1c1ccc(CO)cc1 | -1.23 | 0.357 (inactive) | 0.507 (inactive) | 0.293 (inactive) | 0.242 (inactive) | 0.169 (inactive) | -0.541 (inactive) | -0.856 (inactive) | 0.162 | -0.195 | -0.0692 (inactive) | 0.305 | -1.38 | -0.943 (inactive) | -0.106 (inactive) | 0.236 (inactive)
4 | CC(C)(C)OC(=O)CC[C@@]1(C(=O)N2CCCCC2)N=C(c2ccc(OCCCO)cc2)O[C@@H]1c1ccccc1CN=[N+]=[N-] | 0.613 | 0.0243 (inactive) | 0.053 (inactive) | 0.113 (inactive) | -0.223 (inactive) | 0.978 (inactive) | -0.366 (inactive) | 0.831 (inactive) | 0.0127 | 0.183 | 1.32 (inactive) | 0.824 | -2.24 | -4.37 (inactive) | -0.325 (inactive) | -0.038 (inactive)
5 | COc1ccc(CCNC(=O)[C@@H]2c3ccccc3C(=O)N(Cc3ccccc3C(F)(F)F)[C@H]2c2ccc(CO)cc2)cc1 | 0.743 | 0.415 (inactive) | 0.711 (inactive) | 0.717 (inactive) | -0.77 (inactive) | 1.51 (inactive) | 0.709 (inactive) | 0.633 (inactive) | 0.837 | 0.0819 | -0.251 (inactive) | 0.766 | -0.756 | -3.85 (inactive) | 0.239 (inactive) | 0.61 (inactive)
6 | O=C1C[C@@](C(=O)NCc2ccccc2)(c2ccc([N+](=O)[O-])cc2)[C@@H](c2ccc(CO)cc2I)N1C1CCCCC1 | -0.327 | 0.432 (inactive) | 0.566 (inactive) | 0.634 (inactive) | -0.301 (inactive) | 1.88 (inactive) | 0.445 (inactive) | -0.0118 (inactive) | 0.787 | -0.115 | 0.193 (inactive) | 0.676 | -1.45 | -3.45 (inactive) | 0.173 (inactive) | 0.408 (inactive)
7 | C[N+](C)(C)CCCCCCNC(=O)[C@H]1C[C@H]2C(=O)N3CCC[C@H]3C(=O)N2[C@H]1c1cccc(OCCO)c1 | 0.473 | -0.187 (inactive) | -0.41 (inactive) | -0.788 (inactive) | -0.13 (inactive) | -0.637 (inactive) | 0.12 (inactive) | -0.271 (inactive) | -0.767 | 0.135 | 0.883 (inactive) | 0.713 | 0.14 | -3.94 (inactive) | 0.372 (inactive) | 0.182 (inactive)
8 | Cc1ccccc1C(O)C1C=CC2C(=O)N(Cc3ccccc3)C(=O)C2N1n1cnnc1 (stereo not given) | 1.09 | 0.232 (inactive) | -0.562 (inactive) | -0.407 (inactive) | 0.726 (inactive) | -0.226 (inactive) | -0.197 (inactive) | 0.208 (inactive) | -0.408 | -0.184 | 0.598 (inactive) | 0.58 | -0.318 | -3.23 (inactive) | 0.135 (inactive) | -0.544 (inactive)
9 | COc1ccc([Si](C)(C)[C@@H]2[C@@H](CCO)O[C@]3(C(=O)N(Cc4ccccc4)c4ccc(N5C(=O)COc6ccccc65)cc43)[C@H]2C)cc1 | 1.52 | 2.09 (inactive) | -0.657 (inactive) | -0.0636 (inactive) | 1.2 (inactive) | 4.54 (inactive) | -0.141 (inactive) | -0.266 (inactive) | -0.976 | -0.0599 | -0.234 (inactive) | 0.667 | -2.82 | -1.89 (inactive) | -1.26 (inactive) | -1.47 (inactive)
10 | COCCOC(=O)N1C(=O)[C@@]2(c3ccccc31)[C@H](c1ccccc1OCCO)N1[C@H](c3ccccc3)[C@H](c3ccccc3)OC(=O)[C@H]1[C@@H]2C(=O)N1CCc2cc(OC)c(OC)cc2C1 | -0.413 | 1.99 (inactive) | 0.181 (inactive) | 0.301 (inactive) | 1.96 (inactive) | 3.06 (inactive) | -1.29 (inactive) | -1.3 (inactive) | 0.186 | -0.146 | 0.159 (inactive) | 0.84 | -2.46 | -2.43 (inactive) | -0.453 (inactive) | -0.193 (inactive)

From PubChem BioAssay
